Here are results for 16 compounds from PubChem BioAssay.

For some assays here: Results with a measured potency or affinity are listed apart. The list shows a part of the results. Inconclusive results are not listed. Activity calls are given as the source filed them. Unless noted, no rule for the calls is given here.

The nature of assay [1]: Ring1 de-repression measured by qPCR – cell-based, mouse ESC, RT-qPCR, cherry-pick, esBAF inhibitor project, confirmation (AID 743176;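 active = Ring1 gene expression raised more than 2-fold over untreated cells in both replicates at either tested dose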;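 also: Ring1 transcript normalised to actin housekeeping signal by TaqMan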). Conditions: mouse ESC E14, Ring1 mRNA RT-qPCR fold change, stronger effect = higher value.
Assay [2] can be described thus: Fgf4 repression measured by qPCR – cell-based, mouse ESC, RT-qPCR, cherry-pick, esBAF inhibitor project, confirmation (AID 743177;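 active = Fgf4 expression under 0.8 fold of control in both repeat measurements at one or both tested doses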;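 also: Fgf4 transcript normalised to actin in duplex TaqMan qPCR; cells exposed to compound for 24 h before lysis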). Conditions: mouse ESC E14, Fgf4 mRNA qPCR fold change, stronger effect = lower value.
A short description of assay [3]: Bmi1 mRNA increase in mouse ESCs – cell-based, RT-qPCR, mouse ESC, single point, cherry-pick, confirmation (AID 743180;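 active = Bmi1 expression fold change above 6 at either tested concentration, seen in replicate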;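 also: higher fold means more Bmi1 de-repression and stronger esBAF inhibition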). To be noted: mouse ESC E14, Bmi1 mRNA qPCR fold, stronger effect = higher value.
Assay [4] in a line: viability loss in A549 cells – cell-based, plate reader, single point, cherry-pick, cytotoxicity control (AID 743188). To be noted: at 25 µM.
The nature of assay [5]: viability loss in HepG2 cells – cell-based, plate reader, single point, cherry-pick, cytotoxicity control (AID 743189; in the data active = activity change below about -50%). To be noted: at 25 µM, stronger effect = lower value.
The nature of assay [6]: viability loss in HEK293 cells – cell-based, plate reader, single point, cherry-pick, cytotoxicity control (AID 743190; in the data active = activity change below about -38%, passing the limit was not always enough). Conditions: at 25 µM.
The nature of assay [7]: A549 cell cytotoxicity, dose response, cytotoxicity control, plate reader, cherry-pick, antagonist series (AID 743412).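 Also: 0% = neutral control wells and -100% = positive control wells.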

On to `COc1ccc(N=Cc2c(O)[nH]c3ccccc23)cc1OC`, for which the fold change in assay [1] (Ring1 fold increase, at 7 µM) was 1.32; in assay [1] (at 33 µM) it was 1.03 (inactive); in assay [3] (Bmi1 de-repression, at 7 µM), 1.45; in assay [3] (at 33 µM), 2 (inactive). The Fgf4 expression fold change in assay [2] (Fgf4 expression, at 7 µM) was 1.1; in assay [2] (at 33 µM), 1.2 (inactive). Further, the cell viability change % (negative = cytotoxic) in assay [4] is 0.475% (inactive). In addition, the activity change, negative = inhibition was 24% (inactive) in assay [5] and -17.2% (inactive) in assay [6].
For `COc1cc2ccccc2cc1C(=O)Nc1ccncc1`, the fold change in assay [1] (Ring1 fold increase, at 7 µM) was 1.36; in assay [1] (at 33 µM), 1.54 (inactive); in assay [3] (Bmi1 de-repression, at 7 µM), 1.73; in assay [3] (at 33 µM), 2.14 (inactive). For the same compound, the Fgf4 expression fold change in assay [2] (Fgf4 expression, at 7 µM) was 0.817; in assay [2] (at 33 µM) it was 1.21 (inactive). Also, the cell viability change % (negative = cytotoxic) in assay [4] is -3.23% (inactive). The activity change, negative = inhibition is -16.4% (inactive) in assay [5] and 6.79% (inactive) in assay [6].
`O=C(CCNC(=O)c1ccccc1)Nc1nc2ccccc2s1`: the fold change in assay [1] (Ring1 fold increase, at 7 µM) was 1.2; in assay [1] (at 33 µM), 0.581 (inactive); in assay [3] (Bmi1 de-repression, at 7 µM) it was 1.36; in assay [3] (at 33 µM), 1.77 (inactive). Also, the Fgf4 expression fold change in assay [2] (Fgf4 expression, at 7 µM) was 0.839; in assay [2] (at 33 µM), 0.653 (active). Besides, the cell viability change % (negative = cytotoxic) in assay [4] is -14% (inactive). Also, the results for the activity change, negative = inhibition in assay [5] and in assay [6] were 11.7% (inactive) and -12.3% (inactive), respectively.
Regarding `COc1cccc(-c2cc(C(=O)Nc3cccc(O)c3)no2)c1`, the outcome in assay [7] was inactive.
In the case of `Clc1cccc(Cl)c1Cn1nnc(-c2cccs2)n1`, the fold change was 1.24 in assay [1] (Ring1 fold increase, at 7 µM); 0.998 (inactive) in assay [1] (at 33 µM); 1.24 in assay [3] (Bmi1 de-repression, at 7 µM); 1.5 (inactive) in assay [3] (at 33 µM). For the same compound, the Fgf4 expression fold change was 1.02 in assay [2] (Fgf4 expression, at 7 µM) and 0.892 (inactive) in assay [2] (at 33 µM). Further, the cell viability change % (negative = cytotoxic) in assay [4] is -14.2% (inactive). The activity change, negative = inhibition in assay [5] was -32% (inactive); in assay [6], -18.7% (inactive).
For the compound `CC(C)(C)NC(=O)Cn1nnc(-c2ccccc2Cl)n1`, the fold change in assay [1] (Ring1 fold increase, at 7 µM) is 1.18; in assay [1] (at 33 µM), 1.12 (inactive); in assay [3] (Bmi1 de-repression, at 7 µM) it was 1.16; in assay [3] (at 33 µM), 1.15 (inactive). Also, the Fgf4 expression fold change is 0.977 in assay [2] (Fgf4 expression, at 7 µM) and 0.933 (inactive) in assay [2] (at 33 µM). The cell viability change % (negative = cytotoxic) in assay [4] is -11.9% (inactive). Also, the activity change, negative = inhibition in assay [5] was -3.1% (inactive); in assay [6], -13.6% (inactive).
Consider `O=C(Cn1ncc(Cl)c(Cl)c1=O)c1ccc2c(c1)OCCO2`, for which the compound was called inactive in assay [7].
`O=C(c1cc(-c2ccc(Cl)cc2)on1)N1CCN(c2ccccc2)CC1`: the fold change in assay [1] (Ring1 fold increase, at 7 µM) was 1.25; in assay [1] (at 33 µM), 1.06 (inactive); in assay [3] (Bmi1 de-repression, at 7 µM) it was 1.17; in assay [3] (at 33 µM), 1.27 (inactive). Further, the Fgf4 expression fold change in assay [2] (Fgf4 expression, at 7 µM) is 1.02; in assay [2] (at 33 µM), 0.994 (inactive). In addition, the cell viability change % (negative = cytotoxic) in assay [4] was -16.6% (inactive). Also, the activity change, negative = inhibition was 9.34% (inactive) in assay [5] and -19.5% (inactive) in assay [6].
In the case of `O=C(NN=Cc1ccc2c(c1)CCC2)c1ccccc1O`, the fold change is 1.13 in assay [1] (Ring1 fold increase, at 7 µM); 1.24 (inactive) in assay [1] (at 33 µM); 1.51 in assay [3] (Bmi1 de-repression, at 7 µM); 1.77 (inactive) in assay [3] (at 33 µM). Besides, the Fgf4 expression fold change in assay [2] (Fgf4 expression, at 7 µM) is 0.906; in assay [2] (at 33 µM) it was 0.972 (inactive). Also, in assay [4], the cell viability change % (negative = cytotoxic) was -5.69% (inactive). The activity change, negative = inhibition in assay [5] was -32.1% (inactive); in assay [6], 0.295% (inactive).
Turning to `O=C(CN1C(=O)c2ccccc2S1(=O)=O)Nc1ncc(Cl)cc1Cl`, in assay [7], the outcome was inactive.
Turning to `COc1ccc(/C=N/OCc2ccccc2C#N)c(OC)c1`, the fold change in assay [1] (Ring1 fold increase, at 7 µM) is 1.08; in assay [1] (at 33 µM) it was 0.981 (inactive); in assay [3] (Bmi1 de-repression, at 7 µM) it was 1.34; in assay [3] (at 33 µM), 1.44 (inactive). Besides, the cell viability change % (negative = cytotoxic) in assay [4] is -7.58% (inactive). Also, the figures for the activity change, negative = inhibition in assay [5] and in assay [6] were -31.8% (inactive) and -7.24% (inactive), respectively.
In the case of `COC(=O)c1ccc2nc(NC(=O)C(C)(C)C)sc2c1`, the call in assay [7] was inactive.
Turning to `Cc1ccc(C(=O)Nc2ccc3c(c2)OCO3)cc1S(=O)(=O)N1CCCCC1`, the fold change in assay [1] (Ring1 fold increase, at 7 µM) was 1.42; in assay [1] (at 33 µM), 1.4 (inactive); in assay [3] (Bmi1 de-repression, at 7 µM), 1.85; in assay [3] (at 33 µM), 1.9 (inactive). Also, the Fgf4 expression fold change in assay [2] (Fgf4 expression, at 7 µM) was 0.993; in assay [2] (at 33 µM), 0.915 (inactive). In assay [4], the cell viability change % (negative = cytotoxic) is 4.97% (inactive). The activity change, negative = inhibition in assay [5] was -30.2% (inactive); in assay [6], -2.34% (inactive).
For `CCc1c(C)sc(NC(=O)c2cccs2)c1C(N)=O`, the fold change in assay [1] (Ring1 fold increase, at 7 µM) is 1.31; in assay [1] (at 33 µM), 0.944 (inactive); in assay [3] (Bmi1 de-repression, at 7 µM) it was 1.35; in assay [3] (at 33 µM), 1.67 (inactive). The Fgf4 expression fold change in assay [2] (Fgf4 expression, at 7 µM) is 1.09; in assay [2] (at 33 µM) it was 1.11 (inactive). The cell viability change % (negative = cytotoxic) in assay [4] was -14% (inactive). The values for the activity change, negative = inhibition in assay [5] and in assay [6] were -29% (inactive) and -22.2% (inactive), respectively.
In the case of `O=C(c1ccc(Cl)cc1)c1cnc(Nc2ccccc2)s1`, the fold change was 1.37 in assay [1] (Ring1 fold increase, at 7 µM); 1.43 (inactive) in assay [1] (at 33 µM); 1.41 in assay [3] (Bmi1 de-repression, at 7 µM); 1.36 (inactive) in assay [3] (at 33 µM). Further, the Fgf4 expression fold change was 1.07 in assay [2] (Fgf4 expression, at 7 µM) and 0.927 (inactive) in assay [2] (at 33 µM). Moreover, the cell viability change % (negative = cytotoxic) in assay [4] is -9.73% (inactive). The results for the activity change, negative = inhibition in assay [5] and in assay [6] were -14.8% (inactive) and -18.7% (inactive), respectively.
As to `COc1ccc(CNC(=O)COc2ccccc2C(=O)c2cnn(-c3ccccc3)c2)cc1OC`, the fold change in assay [1] (Ring1 fold increase, at 7 µM) is 1.09; in assay [1] (at 33 µM), 1.32 (inactive); in assay [3] (Bmi1 de-repression, at 7 µM) it was 1.36; in assay [3] (at 33 µM), 1.57 (inactive). Besides, the Fgf4 expression fold change in assay [2] (Fgf4 expression, at 7 µM) was 1.03; in assay [2] (at 33 µM), 0.967 (inactive). Moreover, the cell viability change % (negative = cytotoxic) in assay [4] is 0.333% (inactive). In addition, the activity change, negative = inhibition is -55.5% (active) in assay [5] and -15.3% (inactive) in assay [6].
